Assay [1] can be described thus: Nuclear factor erythroid 2-related factor 2/antioxidant responsive element (Nrf2/ARE) small molecule agonists: qHTS cell viability counter screen in human keratinocytes (AID 1919968; active means well fitted curve in the direction sought with a large enough effect in the repeat runs; an effect the other way counts as inactive or inconclusive; further: nearly all actives have a fitted effect of over 55% in size; further: potency means the concentration at half of the fitted maximal effect). Summed up: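 KeratinoSens cells (HaCaT keratinocytes stably carrying an ARE-luciferase reporter) were seeded at 1,500 cells/well and rested 5 h at 37 C/5% CO2. They were then exposed to compounds in DMSO for 23 h. Viability was read by CellTiter-Fluor fluorescence after 1 h.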
On the technique in general: qHTS replaces the single test concentration by a dilution series.

The target of assay [2] is Gonadotropin-releasing hormone receptor (Homo sapiens) (UniProt P30968). Description: Human gonadotropin-releasing hormone receptor (GnRHR) small molecule agonists, calcium flux assay in GnRHR-HEK293 cells (AID 1920063). Further: nearly all actives have a fitted effect of over 35% in size. In outline:
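HEK293 cells stably expressing human GnRHR were plated 18 h at 37 °C, loaded with calcium dye 1 h at 37 °C, then given compound in agonist mode; fluorescence (Ex/Em 480/540) read kinetically for 3 min at 1 s intervals.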
On the technique in general: Calcium assays in cells follow changes in intracellular calcium, usually with a dye or a luminescent sensor.

The target of assay [3] is KiSS-1 receptor (Homo sapiens) (UniProt Q969F8). The experiment in a line: Human kisspeptin (KISS1R) small molecule agonists, calcium flux assay in KISS1R-HEK293 cells (AID 1920064; active means well fitted curve in the direction sought with a large enough effect in the repeat runs; an effect the other way counts as inactive or inconclusive). In outline:
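HEK293 cells stably expressing human KISS1R were plated 18 h at 37 °C, loaded with calcium dye for 1 h at 37 °C, then given compound by pin tool. Fluorescence (Ex/Em 480/540) was read kinetically for 3 min.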

The nature of assay [4]: G protein-coupled receptor (GPCR) small molecule agonists, calcium flux assay: HEK293 wild type cell line counter screen (AID 1920065). In outline:
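Cells were plated and cultured 18 h at 37 C/5% CO2, then loaded with calcium dye for 1 h at 37 C. Compounds in DMSO were pin-transferred in agonist mode, and fluorescence (Ex/Em 480/540) was read kinetically for 3 min at 1 s intervals.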

Assay [5] in a line: p53 small molecule agonists, cell-based qHTS assay with human liver microsomes (AID 1963577). Summed up: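 Fluorescence of the beta-lactamase reporter in p53RE-bla cells, detected with LiveBLAzer substrate (2 h, room temperature, dark), served as the read-out after 16 h compound exposure at 37 C with human liver microsomes and NADPH, each 0.5 mg/mL final.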
A short description of assay [6]: p53 small molecule agonists, cell-based qHTS assay with rat liver microsomes (AID 1963578). Summed up: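 Cells carrying a p53 response element–beta-lactamase reporter were plated and rested 5 h, then dosed with compound in DMSO plus rat liver microsomes and NADPH, each at 0.5 mg/mL final. After 16 h at 37 C, LiveBLAzer substrate was added for 2 h.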
Assay [7] can be described thus: p53 small molecule agonists, cell-based qHTS assay with human liver microsomes: qHTS cell viability counter screen (AID 1963579). Further: nearly all actives have a fitted effect of over 45% in size. Summed up:
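Cytotoxicity counter screen: p53RE-bla, 4,000 cells/well; 5 h settle, 37 C/5% CO2; cpd + HLM 0.5 mg/mL + NADPH 0.5 mg/mL (final); 16 h, 37 C; CellTiter-Glo, 30 min RT, luminescence.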

The nature of assay [8]: p53 small molecule agonists, cell-based qHTS assay with rat liver microsomes: qHTS cell viability counter screen (AID 1963580). Further: nearly all actives have a fitted effect of over 45% in size. Summed up: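 In HCT-116 cells carrying a p53 response element-bla reporter, compounds were metabolically activated in situ by rat liver microsomes with NADPH over 16 h. Cell ATP content then served as the cytotoxicity measure.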
A short description of assay [9]: p53 small molecule agonists, cell-based qHTS assay (AID 1963582; active means well fitted activation curve with a large enough effect in the signal ratio in the repeat runs, not every such curve was filed as active; the % refers to the signal ratio). Summed up: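 p53RE-bla beta-lactamase reporter cells rested 5 h at 37 C/5% CO2, then received compounds in DMSO by pin transfer and were incubated 16 h at 37 C. LiveBLAzer B/G FRET substrate was loaded for 2 h at room temperature before fluorescence reading.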
The nature of assay [10]: cAMP Responsive Elements (CRE) small molecule agonists, cell-based qHTS assay (AID 1963590). In outline: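 CRE-bla HEK 293T cells in DMEM with 10% dialyzed FBS, NEAA, pyruvate and 25 mM HEPES were plated 18 h at 37 C/5% CO2, then exposed to compounds in DMSO for 3 h before LiveBLAzer B/G FRET substrate addition.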
A short description of assay [11]: cAMP Responsive Elements (CRE) small molecule antagonists, cell-based qHTS assay (AID 1963591; active means well fitted inhibition curve with a large enough effect in the signal ratio in the repeat runs, not every such curve was filed as active; the % refers to the signal ratio). In outline: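 CRE-bla HEK293T cells were plated 18 h at 37 °C/5% CO2, pinned with compound in DMSO, then stimulated with NKH477 at 0.25 uM final for 3 h. LiveBLAzer B/G FRET substrate was added and plates incubated 2 h at room temperature.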
Assay [12] has as its target D(2) dopamine receptor (Homo sapiens) (UniProt P14416). Description: Dopamine D2 receptor (DRD2) small molecule agonists, cell-based qHTS assay (AID 1963594). Further: nearly all actives have a fitted effect of over 35% in size. In outline:
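HEK293 cells stably expressing DRD2 were cultured 24 h at 37 C, then given Ro20-1724 (0.1 mM final) and compounds for 10 min at room temperature. NKH477 (200nM) was then added for 30 min. cAMP was read by HTRF.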

Assay [13] is described as follows: p53 small molecule agonists, cell-based qHTS assay: qHTS cell viability counter screen (AID 1963581). Further: nearly all actives have a fitted effect of over 45% in size. In outline:
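p53RE-bla HCT-116 cells were exposed to compounds for 16 h at 37 C; after the beta-lactamase FRET read in the same wells, CellTiter-Glo was added and luminescence (intracellular ATP) read after 30 min at room temperature.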

Assay [14] concerns the target 5-hydroxytryptamine receptor 2A (Homo sapiens) (UniProt P28223). The experiment in a line: 5-hydroxytryptamine receptor 2A (HTR2A) small molecule antagonists, cell-based qHTS assay (AID 1963586). Further: nearly all actives have a fitted effect of over 45% in size. Summed up:
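Antagonist-mode intracellular calcium assay: DOI (4 nM) added after 5 min compound pre-incubation at room temperature to dye-loaded HTR2A-CHO cells. Fluorescence followed for 3 min, sampled every second.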

The target is the same in assay [15]. The experiment in a line: 5-hydroxytryptamine receptor 2A (HTR2A) small molecule agonists, cell-based qHTS assay (AID 1963587). Further: nearly all actives have a fitted effect of over 30% in size. In outline:
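HTR2A-CHO cells, plated 18 h at 37 C/5% CO2, dye-loaded 1 h at 37 C; compounds in DMSO added by pin tool (agonist mode). Intracellular calcium flux read as kinetic fluorescence on FDSS over 2 min at 1 s intervals.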

Assay [16] concerns the target Muscarinic acetylcholine receptor M1 (Homo sapiens) (UniProt P11229). The experiment in a line: Cholinergic receptor muscarinic 1 (CHRM1) small molecule antagonists, cell-based qHTS assay (AID 1963588). Further: nearly all actives have a fitted effect of over 40% in size. In outline: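 CHRM1-CHO calcium-flux assay, antagonist mode. Cells were seeded 18 h, dye-loaded 1 h at 37 C and given compound for 5 min at RT, then acetylcholine was added at 50nM. FDSS fluorescence was read 3 min; 15 concentrations, three runs.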

The target is the same in assay [17]. Description: Cholinergic receptor muscarinic 1 (CHRM1) small molecule agonists, cell-based qHTS assay (AID 1963589). Further: nearly all actives have a fitted effect of over 35% in size. In outline:
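CHO cells stably expressing human CHRM1, seeded 18 h at 37 C/5% CO2, dye-loaded 1 h at 37 C, then given compound in agonist mode; intracellular calcium fluorescence read kinetically at 1 s intervals. Fifteen concentrations, three independent runs.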

The target of assay [18] is D(2) dopamine receptor (Homo sapiens) (UniProt P14416). The experiment in a line: Dopamine D2 receptor (DRD2) small molecule antagonists, cell-based qHTS assay (AID 1963595; active means well fitted inhibition curve with a large enough effect in the signal ratio in the repeat runs, with a control signal flat; the % refers to the signal ratio). Summed up:
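Readout: HTRF cAMP, cAMP-d2 competing with cellular cAMP for anti-cAMP cryptate, read after 1 h. Cells: DRD2-HEK293. Conditions: 0.1 mM Ro20-1724, 12 nM quinpirole, 200 nM NKH477, 30 min RT.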

The target of assay [19] is Beta-2 adrenergic receptor (Homo sapiens) (UniProt P07550). Description: Adrenergic beta2 receptor (ADRB2) small molecule antagonists, cell-based qHTS assay (AID 1963592). Further: series mostly up to about 92 µM; nearly all actives have a fitted effect of over 50% in size. In outline:
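Cells (CHO, stable ADRB2 overexpression) incubated 18-20hr at 37C; compounds added from DMSO; agonist mix (1nM isoproterenol, 100uM IBMX, 25uM Ro-20-1724) added; 0.5hr RT; d2-cAMP and anti-cAMP-cryptate added; 1hr RT; 665/615 nm read.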

The structures appear in SMILES notation. Inconclusive results are not listed. Calls of active or inactive are those of the source. Unless noted, the call rests on the fitted dose curve.

Chain of D(2) dopamine receptor (Homo sapiens) (P14416 whole entry, looked up): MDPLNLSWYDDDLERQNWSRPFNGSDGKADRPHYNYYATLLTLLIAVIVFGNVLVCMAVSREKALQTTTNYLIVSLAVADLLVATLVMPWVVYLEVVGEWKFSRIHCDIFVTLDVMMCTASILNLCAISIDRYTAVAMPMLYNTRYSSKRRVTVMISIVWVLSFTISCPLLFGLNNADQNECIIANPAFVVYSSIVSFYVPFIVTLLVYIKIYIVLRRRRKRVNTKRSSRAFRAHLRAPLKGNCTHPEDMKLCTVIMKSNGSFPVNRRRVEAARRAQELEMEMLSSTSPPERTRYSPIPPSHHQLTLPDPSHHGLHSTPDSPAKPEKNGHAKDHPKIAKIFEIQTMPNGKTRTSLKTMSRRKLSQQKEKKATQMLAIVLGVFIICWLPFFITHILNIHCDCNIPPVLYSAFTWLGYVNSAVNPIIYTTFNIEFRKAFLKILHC
Chain of Gonadotropin-releasing hormone receptor (Homo sapiens) (P30968 whole entry, looked up): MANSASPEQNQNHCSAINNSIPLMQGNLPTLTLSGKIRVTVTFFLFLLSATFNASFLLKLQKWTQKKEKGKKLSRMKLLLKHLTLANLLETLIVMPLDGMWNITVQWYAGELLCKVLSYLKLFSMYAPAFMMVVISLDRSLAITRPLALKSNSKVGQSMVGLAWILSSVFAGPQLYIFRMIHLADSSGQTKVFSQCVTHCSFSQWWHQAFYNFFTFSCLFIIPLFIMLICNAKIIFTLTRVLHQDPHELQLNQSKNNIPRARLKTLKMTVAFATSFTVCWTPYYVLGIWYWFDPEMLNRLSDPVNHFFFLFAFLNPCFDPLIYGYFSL
Chain of Beta-2 adrenergic receptor (Homo sapiens) (P07550 whole entry, looked up): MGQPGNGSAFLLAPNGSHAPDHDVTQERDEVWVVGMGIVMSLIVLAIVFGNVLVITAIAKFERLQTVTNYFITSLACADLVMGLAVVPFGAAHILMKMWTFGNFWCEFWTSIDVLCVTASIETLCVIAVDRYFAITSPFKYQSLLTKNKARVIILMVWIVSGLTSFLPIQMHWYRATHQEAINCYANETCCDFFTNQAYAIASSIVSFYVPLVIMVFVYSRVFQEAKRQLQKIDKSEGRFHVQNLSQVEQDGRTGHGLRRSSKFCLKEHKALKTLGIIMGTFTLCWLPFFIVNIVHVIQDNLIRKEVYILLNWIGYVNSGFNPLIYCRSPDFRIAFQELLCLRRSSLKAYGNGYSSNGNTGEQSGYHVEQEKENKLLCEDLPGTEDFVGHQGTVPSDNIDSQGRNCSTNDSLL
Chain of 5-hydroxytryptamine receptor 2A (Homo sapiens) (P28223 whole entry, looked up): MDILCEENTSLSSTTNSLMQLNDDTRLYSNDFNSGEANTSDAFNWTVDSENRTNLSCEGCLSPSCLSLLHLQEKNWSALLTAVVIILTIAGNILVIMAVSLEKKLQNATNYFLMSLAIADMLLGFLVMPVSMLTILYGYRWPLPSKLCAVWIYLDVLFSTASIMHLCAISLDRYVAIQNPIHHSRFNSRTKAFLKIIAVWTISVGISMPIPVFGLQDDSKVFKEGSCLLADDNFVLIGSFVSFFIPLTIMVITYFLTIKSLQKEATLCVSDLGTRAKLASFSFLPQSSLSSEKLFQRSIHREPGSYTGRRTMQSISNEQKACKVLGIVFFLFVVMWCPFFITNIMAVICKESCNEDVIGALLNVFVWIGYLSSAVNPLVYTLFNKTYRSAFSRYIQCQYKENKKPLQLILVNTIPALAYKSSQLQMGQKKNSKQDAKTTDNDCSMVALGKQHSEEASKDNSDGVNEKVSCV
Chain of Muscarinic acetylcholine receptor M1 (Homo sapiens) (P11229 whole entry, looked up): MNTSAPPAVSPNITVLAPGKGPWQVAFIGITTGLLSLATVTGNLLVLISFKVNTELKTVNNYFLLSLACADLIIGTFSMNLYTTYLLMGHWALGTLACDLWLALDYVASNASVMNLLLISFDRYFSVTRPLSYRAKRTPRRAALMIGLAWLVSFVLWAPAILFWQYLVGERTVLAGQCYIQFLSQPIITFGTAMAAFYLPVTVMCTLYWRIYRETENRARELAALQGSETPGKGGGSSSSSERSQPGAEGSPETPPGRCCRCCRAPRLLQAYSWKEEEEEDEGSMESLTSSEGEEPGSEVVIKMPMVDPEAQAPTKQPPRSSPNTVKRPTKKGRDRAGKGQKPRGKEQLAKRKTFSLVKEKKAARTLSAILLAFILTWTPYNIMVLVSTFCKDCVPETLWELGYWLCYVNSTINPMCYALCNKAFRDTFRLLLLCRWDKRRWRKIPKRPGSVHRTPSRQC
Chain of KiSS-1 receptor (Homo sapiens) (Q969F8 whole entry, looked up): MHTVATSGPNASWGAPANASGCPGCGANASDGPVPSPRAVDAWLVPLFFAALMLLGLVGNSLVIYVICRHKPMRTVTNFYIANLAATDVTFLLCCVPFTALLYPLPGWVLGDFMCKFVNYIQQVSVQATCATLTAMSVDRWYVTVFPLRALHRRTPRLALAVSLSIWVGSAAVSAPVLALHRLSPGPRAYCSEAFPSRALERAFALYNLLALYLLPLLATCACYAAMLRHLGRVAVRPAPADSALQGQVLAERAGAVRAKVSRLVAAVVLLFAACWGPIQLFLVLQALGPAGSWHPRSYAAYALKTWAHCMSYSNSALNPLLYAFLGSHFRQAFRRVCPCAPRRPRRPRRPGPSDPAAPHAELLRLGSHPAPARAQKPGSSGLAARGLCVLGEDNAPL

As to `Cc1nc2n(c(=O)c1CCN1CCC(c3noc4cc(F)ccc34)CC1)CCCC2`, the Potency result in [1], in [2], in assay [5], in assay [6], in [7] and in assay [8] was “inactive” each time. The Potency entry in assay [9], in [10], in assay [11] and in assay [12] was “inactive” each time. Further, the outcome in assay [3] and in assay [4] was inactive.
`Cc1cc(OI)c(C(C)C)cc1-c1cc(C(C)C)c(OI)cc1C`: the Potency result in [1], in assay [2], in assay [5], in assay [6], in assay [8] and in assay [13] was “inactive” each time. Further, the Potency entry in [9], in [14], in [15], in assay [16], in [17] and in [10] was “inactive” in each case. Also, the Potency result in assay [11], in [12] and in assay [18] was “inactive” throughout. Besides, the result in assay [3] and in [4] was inactive.
`C=CC(=O)OCCOCCOC(=O)C=C`: in assay [1], the Potency was 54.7 µM (active). The Potency entry in assay [2], in [5], in [6], in assay [8], in [14] and in [15] was “inactive” each time. Also, the Potency result in assay [16], in assay [17], in assay [19], in assay [12] and in assay [18] was “inactive” throughout. The result in [3] and in [4] was inactive.
Take `COCCOCCOCCOC`: the Potency result in assay [1], in assay [2], in [5], in assay [6], in assay [7] and in [8] was “inactive” throughout. For the same compound, the Potency result in assay [9], in [14], in assay [15], in assay [16], in assay [17] and in assay [10] was “inactive” throughout. The Potency entry in assay [11], in assay [19], in assay [12] and in assay [18] was “inactive” throughout. The result in [3] and in assay [4] was inactive.
Regarding `CC/C=C\CCCCO`, the Potency result in [1], in assay [2], in [5], in [7], in assay [8] and in [13] was “inactive” in each case. The Potency result in [9], in assay [14], in [15], in [16], in assay [17] and in assay [10] was “inactive” throughout. Besides, the Potency entry in assay [11], in assay [19], in assay [12] and in [18] was “inactive” throughout. Further, the result in assay [3] and in [4] was inactive.
With `C=C(C)C1CC=C(C)C(O)C1` (stereo not drawn), the Potency result in [1], in [2], in assay [5], in [6], in assay [7] and in assay [8] was “inactive” each time. Further, the Potency result in assay [13], in assay [15], in [16], in [17], in assay [10] and in assay [11] was “inactive” each time. Moreover, the Potency result in assay [19], in assay [12] and in assay [18] was “inactive” throughout. The outcome in [3] and in assay [4] was inactive.
With `CCOC(=O)[C@H](C)O`, the Potency result in assay [1], in [2], in assay [5], in assay [6], in assay [8] and in assay [13] was “inactive” in each case. Moreover, the Potency entry in [9], in assay [14], in assay [15], in assay [16], in assay [17] and in assay [10] was “inactive” each time. The Potency result in [11], in assay [19], in assay [12] and in [18] was “inactive” throughout. Further, the outcome in assay [3] and in [4] was inactive.
Consider `CC(C(=O)O)c1ccc(CC2CCCC2=O)cc1` (stereo not drawn), for which the Potency result in assay [1], in [2], in assay [5], in [6], in assay [8] and in assay [13] was “inactive” each time. For the same compound, the Potency entry in assay [9], in assay [10], in assay [11], in assay [19], in assay [12] and in assay [18] was “inactive” throughout. Besides, the outcome in [3] and in [4] was inactive.

Source of the values: PubChem BioAssay (Tox21).
